These results are taken from PubChem BioAssay.

The nature of assay [1]: compounds binding Alexa647 anti-His antibody – biochemical, small-molecule microarray, 635 nm fluorescence, artefact control for SMM control protein annotation, primary screen (AID 1128).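 Also: score merges feature fluorescence with signal-to-noise for each printed compound spot.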 To be noted: higher = more signal.
Assay [2] relates to Human papillomavirus type 1a E7 protein (residues 1-88). Put plainly: HPV1a E7 small-molecule binders, primary screen, biochemical, small-molecule microarray, residues 1-88, 635 nm (AID 1129). To be noted: small-molecule microarray binding, fluorescence 635 nm; higher = more signal.
In assay [3] the target is Focal adhesion kinase 1 (Homo sapiens) (UniProt Q05397). As to the kind of experiment: PTK2 protein binding on printed compound slides – biochemical, small-molecule microarray, 635/667 nm fluorescence, BSA, DTT, primary screen (AID 1130).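 Also: composite of spot emission at 667 nm and signal to noise over triplicate slides.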 To be noted: 635 nm fluorescence, higher = more signal.
The test system of assay [4] is Fibrinogen (Alexa647-labelled). Put plainly: Alexa647-fibrinogen binding to printed small molecules – biochemical, small-molecule microarray, 635/667 nm fluorescence, artefact control for SMM control-protein annotation, profiling panel (AID 1131).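 Also: z-score merges 667 nm fluorescence with per-spot signal-to-noise over triplicate slides.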 The following applies: fibrinogen-A647 binding fluorescence, higher = more signal.
For assay [5], the target named is Follistatin (Homo sapiens) (UniProt P19883). Put plainly: FST protein binding to printed compounds – biochemical, small-molecule microarray, 635/667 nm fluorescence, primary screen (AID 1132). The following applies: 635 nm fluorescence, higher = more signal.
The target of assay [6] is Fibroblast growth factor 2 (Homo sapiens) (UniProt P09038). Put plainly: basic fibroblast growth factor binding to printed compounds – biochemical, small-molecule microarray, 635/667 nm fluorescence, primary screen (AID 1133). To be noted: FGF2, fluorescence 635/667, higher = more signal.
Assay [7] is described as follows: JC-1 mitochondrial potential readout, lung cancer cells – cell-based, A549, JC-1 fluorescence, basal, 24 h, 100 nL, profiling panel (AID 1138).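 Also: A549 lung adenocarcinoma cells under basal conditions with no added stimulus; test concentration not given here.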 To be noted: higher = more signal.
Assay [8] relates to Lefty1. Put plainly: Lefty1 protein binding to printed compounds – biochemical, small-molecule microarray, 635/667 nm fluorescence, primary screen (AID 1139). The following applies: fluorescence 635/667, higher = more signal.
Assay [9] relates to wheat germ agglutinin (Triticum aestivum), Alexa647-labelled. Put plainly: Alexa647-WGA lectin binding to printed small molecules – biochemical, small-molecule microarray, 635/667 nm fluorescence, artefact control for SMM control-protein annotation, profiling panel (AID 1140).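 Also: score merges 667 nm feature emission with signal to noise over triplicate slides.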 To be noted: WGA-A647 binding, 635 nm fluorescence, higher = more signal.
For assay [10], the target named is Luciferin 4-monooxygenase (Photinus pyralis) (UniProt P08659). Put plainly: inhibition of purified Photinus pyralis luciferase – biochemical, luminescence, purified enzyme, 2006 set, primary screen (AID 1141).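 Also: cell-free assay with purified firefly luciferase at 100 ng per well in PBS; test concentration not given here.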 The following applies: purified firefly luciferase, SteadyGlo luminescence, 30 min; higher = more signal, called active from +8 up or from −8 down.
The test system of assay [11] is Wnt5a (protein binding on small-molecule microarray). As to the kind of experiment: small molecules binding Wnt5a protein – biophysical, small-molecule microarray, 635/667 nm fluorescence, primary screen (AID 1142).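 Also: fluorescence read at 667 nm with signal to noise per printed feature.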 To be noted: 635 nm fluorescence, higher = more signal.
A short description of assay [12]: ATP-based viability of Huh7 replicon cells – cell-based, CellTiter-Glo luminescence, basal, 48 h, cytotoxicity control for HCV replication inhibitor project, primary screen (AID 1143).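 Also: Huh7 hepatoma cells carrying a hepatitis C replication reporter with no stimulus; test concentration not given here.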 The following applies: higher = more signal, called active from +8 up or from −8 down. A general note: A replicon is a self-replicating genome or part of one, used to study replication in cells.

Assay [13] can be described thus: Pseudomonas biofilm growth suppression – PAO1 strain, BacTiter-Glo luminescence, LB-PBS, primary screen (AID 1144). The following applies: P. aeruginosa PAO1 biofilm, 12 h, higher = more signal.
A short description of assay [14]: basal CRE-LacZ reporter activity in PC12 – cell-based, unstimulated, primary screen (AID 1145). The following applies: no forskolin, luminescence, 4.5 h, higher = more signal, called active from +8 up or from −8 down.
A short description of assay [15]: forskolin-driven CRE-LacZ activity in PC12 – cell-based, CRE-LacZ reporter, forskolin-stimulated, primary screen (AID 1146).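 Also: PC12 cells with 6xCRE LacZ reporter stimulated by forskolin 10 µM; beta-galactosidase reporter signal reflecting CREB driven transcription.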 The following applies: luminescence, 4.5 h, higher = more signal, called active from +8 up or from −8 down.
In assay [16] the target is Streptavidin (Streptomyces avidinii) (UniProt P22629). As to the kind of experiment: compounds binding control protein streptavidin – biophysical, small-molecule microarray, 635/667 nm fluorescence, artefact control for SMM compound annotation, primary screen (AID 1147).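 Also: signal reflects streptavidin binding to arrayed compounds as a control protein.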 To be noted: higher = more signal.
Assay [17] in a line: probe aInhba binding on compound microarray – biochemical, small-molecule microarray, 635/667 nm fluorescence, primary screen (AID 1148).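 Also: score merges 667nm spot fluorescence with signal-to-noise for antibody binding to printed compounds.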 The following applies: higher = more signal.
Assay [18] addresses Torsin-1A (Homo sapiens) (UniProt O14656). Put plainly: TOR1A wild-type binding on microarray – cell lysate, small-molecule microarray, lysate, 635/667 nm, primary screen (AID 1149). The following applies: COS7 hTOR1A-WT lysate, 635 nm fluorescence, higher = more signal.
Assay [19] shares this target. Put plainly: torsin A mutant lysate binding on microarrays – cell lysate, small-molecule microarray, COS7 lysate, 635/667 nm fluorescence, primary screen (AID 1150).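 Also: score pools 667 nm emission and signal to noise measuring lysate protein binding.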 The following applies: COS7 hTOR1A mutant lysate, 635 nm fluorescence, higher = more signal.
The test system of assay [20] is Sonic hedgehog protein (Shh). Put plainly: Sonic hedgehog microarray binding compounds – biochemical, small-molecule microarray, 635/667 nm fluorescence, primary screen (AID 1151).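 Also: Shh protein binding to compounds spotted on small-molecule microarray slides; score combines spot fluorescence intensity with signal-to-noise across triplicate slides.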 To be noted: 635 nm fluorescence, higher = more signal.

Calls of active or inactive are those of the source. Unless noted, no rule for the calls is given here.

Sequence of Fibroblast growth factor 2 (Homo sapiens) (P09038 whole entry, looked up): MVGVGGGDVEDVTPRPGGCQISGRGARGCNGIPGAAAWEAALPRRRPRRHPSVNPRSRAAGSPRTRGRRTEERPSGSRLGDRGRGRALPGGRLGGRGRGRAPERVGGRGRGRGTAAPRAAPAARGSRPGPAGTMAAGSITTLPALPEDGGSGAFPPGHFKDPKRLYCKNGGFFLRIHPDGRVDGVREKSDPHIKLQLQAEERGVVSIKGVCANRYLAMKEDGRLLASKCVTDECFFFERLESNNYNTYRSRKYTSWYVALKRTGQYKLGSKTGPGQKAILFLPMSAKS
Sequence of Luciferin 4-monooxygenase (Photinus pyralis) (P08659 whole entry, looked up): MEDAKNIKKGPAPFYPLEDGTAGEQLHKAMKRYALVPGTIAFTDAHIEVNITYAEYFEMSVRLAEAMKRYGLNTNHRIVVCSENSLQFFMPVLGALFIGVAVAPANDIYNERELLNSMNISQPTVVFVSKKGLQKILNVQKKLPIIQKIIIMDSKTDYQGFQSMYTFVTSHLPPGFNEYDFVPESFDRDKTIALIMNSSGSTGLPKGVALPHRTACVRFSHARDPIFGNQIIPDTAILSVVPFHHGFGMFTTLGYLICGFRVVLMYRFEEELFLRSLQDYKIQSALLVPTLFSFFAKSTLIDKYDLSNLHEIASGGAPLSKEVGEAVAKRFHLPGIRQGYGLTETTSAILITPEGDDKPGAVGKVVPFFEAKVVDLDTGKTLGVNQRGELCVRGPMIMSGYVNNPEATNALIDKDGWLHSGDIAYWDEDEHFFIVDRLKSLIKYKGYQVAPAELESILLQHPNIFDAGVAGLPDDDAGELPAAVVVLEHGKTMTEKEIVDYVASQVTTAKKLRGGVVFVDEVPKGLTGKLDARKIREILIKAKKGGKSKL
Sequence of Follistatin (Homo sapiens) (P19883 whole entry, looked up): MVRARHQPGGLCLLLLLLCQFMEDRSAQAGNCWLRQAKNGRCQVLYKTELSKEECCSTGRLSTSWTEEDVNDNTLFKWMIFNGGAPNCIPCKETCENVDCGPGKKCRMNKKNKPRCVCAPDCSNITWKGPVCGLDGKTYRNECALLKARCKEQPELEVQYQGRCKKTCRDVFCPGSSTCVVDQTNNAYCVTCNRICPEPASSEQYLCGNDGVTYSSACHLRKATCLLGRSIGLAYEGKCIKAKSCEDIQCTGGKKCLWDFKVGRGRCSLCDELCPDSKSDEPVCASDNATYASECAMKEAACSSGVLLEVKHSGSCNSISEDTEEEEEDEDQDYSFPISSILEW
Sequence of Streptavidin (Streptomyces avidinii) (P22629 whole entry, looked up): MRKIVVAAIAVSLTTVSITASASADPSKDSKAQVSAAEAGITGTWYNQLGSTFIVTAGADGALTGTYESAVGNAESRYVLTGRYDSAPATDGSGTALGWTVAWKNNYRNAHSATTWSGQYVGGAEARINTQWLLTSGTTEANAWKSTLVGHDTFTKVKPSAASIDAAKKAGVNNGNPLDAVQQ
Sequence of Focal adhesion kinase 1 (Homo sapiens) (Q05397 whole entry, looked up): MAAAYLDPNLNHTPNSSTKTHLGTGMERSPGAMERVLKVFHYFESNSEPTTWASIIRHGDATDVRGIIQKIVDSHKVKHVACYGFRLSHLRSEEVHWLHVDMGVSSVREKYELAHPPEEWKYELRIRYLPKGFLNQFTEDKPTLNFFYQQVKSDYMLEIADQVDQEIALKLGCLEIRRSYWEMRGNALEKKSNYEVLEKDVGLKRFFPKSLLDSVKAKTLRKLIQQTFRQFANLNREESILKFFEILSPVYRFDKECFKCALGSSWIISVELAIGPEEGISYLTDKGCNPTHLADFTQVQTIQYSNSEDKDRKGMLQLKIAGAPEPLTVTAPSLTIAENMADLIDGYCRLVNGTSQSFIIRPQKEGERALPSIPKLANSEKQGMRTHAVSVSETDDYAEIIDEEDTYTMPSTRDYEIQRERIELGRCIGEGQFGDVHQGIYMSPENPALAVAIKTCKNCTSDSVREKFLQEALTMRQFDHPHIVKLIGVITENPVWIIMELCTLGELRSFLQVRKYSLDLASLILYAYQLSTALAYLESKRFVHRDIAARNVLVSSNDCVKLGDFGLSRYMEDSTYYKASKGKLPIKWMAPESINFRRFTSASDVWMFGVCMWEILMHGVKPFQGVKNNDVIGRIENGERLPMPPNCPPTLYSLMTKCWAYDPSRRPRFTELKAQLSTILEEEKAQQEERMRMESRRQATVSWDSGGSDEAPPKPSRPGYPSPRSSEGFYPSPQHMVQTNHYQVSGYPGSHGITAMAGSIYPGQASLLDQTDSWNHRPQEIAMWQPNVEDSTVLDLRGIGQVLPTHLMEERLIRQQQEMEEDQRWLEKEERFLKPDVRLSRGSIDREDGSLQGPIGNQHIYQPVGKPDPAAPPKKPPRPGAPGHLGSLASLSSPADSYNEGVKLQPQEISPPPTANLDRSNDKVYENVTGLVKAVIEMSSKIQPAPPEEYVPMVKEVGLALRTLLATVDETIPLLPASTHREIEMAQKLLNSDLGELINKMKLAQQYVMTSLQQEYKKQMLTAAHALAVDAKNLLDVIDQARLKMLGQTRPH
Sequence of Torsin-1A (Homo sapiens) (O14656 whole entry, looked up): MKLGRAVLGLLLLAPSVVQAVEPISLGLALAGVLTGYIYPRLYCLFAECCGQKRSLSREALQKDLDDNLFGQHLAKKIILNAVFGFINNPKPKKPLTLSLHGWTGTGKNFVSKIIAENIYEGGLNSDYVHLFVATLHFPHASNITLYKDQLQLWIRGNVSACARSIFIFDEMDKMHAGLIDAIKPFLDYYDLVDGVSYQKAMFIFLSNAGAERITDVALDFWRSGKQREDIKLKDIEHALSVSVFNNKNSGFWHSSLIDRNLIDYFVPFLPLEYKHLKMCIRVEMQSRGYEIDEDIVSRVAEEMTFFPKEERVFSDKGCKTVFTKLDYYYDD

Turning to `CC(=O)NCCCC[C@@H]1NC(=O)[C@@H]2C[C@H](C(=O)NCCCCN(C)C)[C@H](c3cccc(OCCO)c3)N2C1=O`, the composite z-score in assay [1] is 0.605; in [2], -0.158; in [3] it was -0.208; in [4] it was -0.908; in [5] it was 1.21; in [6], 1.08. Besides, the composite z-score in assay [8] is 0.471; in [9], -0.159; in assay [11] it was -0.0339; in assay [16], -0.451; in assay [17], -0.154; in assay [18] it was -1.28. In addition, the composite z-score in [19] worked out at 0.0889; in assay [20] it was 1.04. Also, the z-score in assay [7] was -0.446; in assay [10], 0.603 (inactive); in assay [12], 0.344 (inactive); in assay [13], -0.269 (inactive); in assay [14], 0.0043 (inactive); in [15], -0.874 (inactive).
On to `CC(C)(C)OC(=O)CC[C@]1(C(=O)O)N=C(c2ccc(OCCCO)cc2)O[C@H]1c1ccccc1N=[N+]=[N-]`, for which the composite z-score in assay [1] turned out to be 1.95; in assay [2] it was 0.815; in assay [3], 0.238; in [4] it was 0.882; in assay [5], 0.891; in [6] it was 0.0606. Further, the composite z-score in assay [8] is -0.811; in assay [9] it was 0.963; in assay [11], 0.629; in assay [16], 1.32; in assay [17], 0.825; in assay [18] it was -0.09. Also, the composite z-score in [19] was 0.414; in assay [20] it was -0.815. In addition, the z-score in assay [7] was -0.974; in assay [10], -10.5 (active); in assay [12], -0.686 (inactive); in assay [13], 0.448 (inactive); in assay [14] it was -0.38 (inactive); in assay [15] it was -0.658 (inactive).
Turning to `O=C1OCCC/C=C\[C@H]2OC34C=CCN(Cn5nnc6ccccc65)C(=O)[C@H]3N(CCO)C(=O)[C@@H]4C12` (stereo not given in full), the composite z-score was 0.893 in assay [1]; -0.318 in [2]; -0.344 in [3]; -1.27 in assay [4]; -0.481 in assay [5]; -1.36 in assay [6]. Also, the composite z-score was -0.368 in assay [8]; 0.556 in [9]; -0.212 in [11]; -0.712 in assay [16]; 0.8 in [17]; -2.75 in [18]. For the same compound, the composite z-score in assay [19] is -1.23; in assay [20], -0.533. Besides, the z-score in assay [7] is -0.438; in [10], 1.27 (inactive); in [12], -0.363 (inactive); in assay [13] it was -2.05 (inactive); in [14], -1.58 (inactive); in assay [15], -0.713 (inactive).
As to `O=C1O[C@@H](c2ccccc2)[C@@H](c2ccccc2)N2[C@@H](c3ccccc3OCCO)[C@]3(C(=O)Nc4ccc(C#CC5=CCCCC5)cc43)[C@@H](C(=O)Nc3nc4ccccc4s3)[C@H]12`, the composite z-score in [1] turned out to be 0.353; in [2], 1.17; in assay [3], 0.0358; in assay [4] it was 0.843; in [5], 1.12; in assay [6] it was 0.885. The composite z-score in assay [8] was 0.781; in assay [9] it was 0.622; in assay [11], 0.799; in assay [16], 1.1; in assay [17], 0.0516; in assay [18] it was -0.271. Moreover, the figures for the composite z-score in [19] and in assay [20] were 0.335 and 0.988, respectively. The z-score was -2.22 in [7]; -0.959 (inactive) in assay [10]; -4.3 (inactive) in assay [12]; -1.15 (inactive) in assay [13]; -0.191 (inactive) in assay [14]; 0.447 (inactive) in assay [15].
Consider `CC(=O)N1Cc2ccccc2C[C@@]2(COC(c3ccc(OCCCO)cc3)=N2)C1=O`, for which the composite z-score in [1] turned out to be 1.93; in assay [2] it was 1.18; in [3], 0.994; in assay [4] it was 0.842; in [5], 1.26; in [6], 0.701. Also, the composite z-score was 0.0786 in assay [8]; 1.29 in assay [9]; 0.36 in assay [11]; 1.23 in [16]; 0.407 in [17]; 0.135 in [18]. Also, the figures for the composite z-score in assay [19] and in assay [20] were 0.997 and 0.504, respectively. For the same compound, the z-score in assay [7] is -0.956; in assay [10], -2.19 (inactive); in assay [12] it was -2.57 (inactive); in assay [13], -0.957 (inactive); in assay [14] it was 1.82 (inactive); in assay [15], -1.42 (inactive).
